Compounds without any hit were thinned out: in the full panel of roughly 83,000, 20% have a hit.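 Treatment: one concentration, 48 hours, 96-well format. Scoring: percent growth, with anything below 10 considered active.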 Active and inactive are the calls of the source.
Legend:
Assay in all cases: NCI-60 one-dose screen, 48 h (100 = growth as untreated, 0 = no growth, -100 = all killed)
Settings in all cases: 10 µM unless noted
T-47D breast = test system: T-47D breast
MDA-MB-435 melanoma = test system: MDA-MB-435 melanoma
SW-620 colon = test system: SW-620 colon
MCF7 breast = test system: MCF7 breast
HCT-116 colon = test system: HCT-116 colon
BT-549 breast = test system: BT-549 breast
HCC-2998 colon = test system: HCC-2998 colon
KM12 colon = test system: KM12 colon

Measured: growth

Nc1ncnc(Nc2ccccc2)n1
inactive: T-47D breast 96.3% | MDA-MB-435 melanoma 107% | SW-620 colon 101% | MCF7 breast 101% | HCT-116 colon 118%

CC(=O)[C@@]1(O)CC[C@H]2[C@@H]3CC[C@@H]4CC(=O)CC[C@]4(C)[C@H]3[C@@H](O)C[C@@]21C
inactive: T-47D breast 88.2% | BT-549 breast 102% | SW-620 colon 100% | MCF7 breast 93.6% | HCT-116 colon 107% | HCC-2998 colon 98.4% | KM12 colon 101%

Nc1cc2c(cc1Cl)C(=O)c1ccccc1C2=O
inactive: T-47D breast 35.7% | BT-549 breast 37.9% | MDA-MB-435 melanoma 90.1% | MCF7 breast 65.9% | HCC-2998 colon 69% | KM12 colon 28.8%
active: HCT-116 colon 1.71%

COC1=C(OC)C(=O)C(SC/C=C(\C)CCCC(C)CCCC(C)CCCC(C)C)=CC1=O (stereo not drawn)
inactive: T-47D breast 12.5% | MDA-MB-435 melanoma 18.5% | SW-620 colon 18.7% | KM12 colon 11.6%
active: MCF7 breast 4.9% | HCT-116 colon 9.93% | HCC-2998 colon -4.48%

CCOC(=O)/C(O)=C(\C=N\C(=S)Nc1ccc(Cl)c(Cl)c1)C(=O)OCC
inactive: T-47D breast 58.3% | MDA-MB-435 melanoma 87.1% | SW-620 colon 104% | MCF7 breast 81% | HCT-116 colon 101% | HCC-2998 colon 87.9% | KM12 colon 100%

CC(C)c1ncc([N+](=O)[O-])n1C
inactive: T-47D breast 101% | BT-549 breast 103% | MDA-MB-435 melanoma 136% | MCF7 breast 97.2% | HCT-116 colon 107% | HCC-2998 colon 105% | KM12 colon 111%

CC(C)c1ccc(C(=O)OCCCl)cc1
inactive: T-47D breast 91.1% | MDA-MB-435 melanoma 95.9% | SW-620 colon 106% | MCF7 breast 92.6% | HCT-116 colon 82.4% | HCC-2998 colon 98.9% | KM12 colon 115%

CCOC(=O)C1(N)CCCCC1
inactive: T-47D breast 93.4% | BT-549 breast 113% | MDA-MB-435 melanoma 99.2% | MCF7 breast 97.1% | HCT-116 colon 96% | HCC-2998 colon 101% | KM12 colon 107%

CSCCC(NC(=O)C(Cl)Cl)C(=O)O (stereo not drawn)
inactive: T-47D breast 82.9% | BT-549 breast 102% | SW-620 colon 100% | MCF7 breast 95.3% | HCT-116 colon 91.2% | HCC-2998 colon 98.8% | KM12 colon 106%

COc1ccc(-c2csc(NC(=O)Nc3nc(-c4ccc(OC)cc4)cs3)n2)cc1
inactive: T-47D breast 56.5% | BT-549 breast 79.9% | MDA-MB-435 melanoma 78.7% | MCF7 breast 71.6% | HCT-116 colon 64.2% | HCC-2998 colon 100% | KM12 colon 64.6%

CCOS(=O)(=O)c1ccc([N+](=O)[O-])cc1
inactive: T-47D breast 101% | MDA-MB-435 melanoma 107% | SW-620 colon 119% | MCF7 breast 103% | HCT-116 colon 106% | HCC-2998 colon 104% | KM12 colon 108%

CCOC(=O)c1cc(Cl)c(O)c(Cl)c1
inactive: T-47D breast 118% | MDA-MB-435 melanoma 126% | SW-620 colon 109% | MCF7 breast 98.1% | HCT-116 colon 102% | HCC-2998 colon 112% | KM12 colon 108%

CNc1ccccc1C(N)=O
inactive: T-47D breast 98.1% | BT-549 breast 101% | MDA-MB-435 melanoma 105% | MCF7 breast 92.7% | HCT-116 colon 96.8% | HCC-2998 colon 106% | KM12 colon 101%

CCOC(=O)CSCCC#N
inactive: T-47D breast 83.4% | BT-549 breast 87.2% | MDA-MB-435 melanoma 106% | MCF7 breast 93.6% | HCT-116 colon 95.2% | HCC-2998 colon 104% | KM12 colon 105%

COc1ccc(/C=C\C(=O)/C=C/c2ccc(OC)cc2)cc1
active: MDA-MB-435 melanoma -30.4% | HCT-116 colon -96.6% | HCC-2998 colon -16% | KM12 colon 4.59%
inactive: T-47D breast 80.1% | BT-549 breast 48.5% | MCF7 breast 11%

CN(C)c1ccc2c(N(C)C)cc(N(C)C)nc2c1
inactive: T-47D breast 56% | MDA-MB-435 melanoma 80.2% | SW-620 colon 51.6% | MCF7 breast 13.9% | HCT-116 colon 48.1% | HCC-2998 colon 118%

C=C(C)[C@@H]1CC[C@]2(CO)CC[C@]3(C)[C@H](CC[C@@H]4[C@@]5(C)CC[C@H](O)C(C)(C)[C@@H]5CC[C@]43C)[C@@H]12
active: HCT-116 colon 1.87%
inactive: T-47D breast 32.2% | BT-549 breast 49.3% | MDA-MB-435 melanoma 77.9% | MCF7 breast 42.9% | KM12 colon 49.1%

CC(c1ccccc1)N(C)C (stereo not drawn)
inactive: T-47D breast 112% | BT-549 breast 101% | MDA-MB-435 melanoma 119% | MCF7 breast 99.5% | HCT-116 colon 93.8% | HCC-2998 colon 113% | KM12 colon 101%

Cc1cc(NC(=O)c2ccccc2)c(Cl)cc1N
inactive: T-47D breast 98% | MDA-MB-435 melanoma 97.4% | SW-620 colon 106% | MCF7 breast 84.9% | HCT-116 colon 103% | HCC-2998 colon 102%

CCOC(=O)C(C#N)=C1CCN(C)CC1
inactive: T-47D breast 106% | BT-549 breast 103% | MDA-MB-435 melanoma 109% | HCT-116 colon 103% | KM12 colon 97.7%
